# Active and inactive are the calls of the source. How the source made its calls: active means hit-call score of the fitted dose curve at least 0.9, where 1 is the maximum; inconclusive means response in the unintended direction; inactive means score below 0.9.
# Biological target: Estrogen receptor (Homo sapiens) (UniProt P03372)
# Assay: OT_ERa_GFPERaERE_0120: Odyssey Thera (OT) 2-hour HeLa Transcription Induction Assay for Estrogen Receptor (AID 2283382)
# Experimental: OT_ERa_GFPERaERE_0120 is a cell-based, single-readout assay that uses HeLa, a human cervix cell line, with measurements taken at 2 hours after chemical dosing in a 384-well plate.OT_ERa_GFPERaERE_0120 is one of one assay component(s) measured or calculated from the OT_ERa_GFPERaERE_0120 assay. It is designed to make measurements of fluorescent protein induction, a form of inducible reporter, as detected with optical microscopy: fluorescence microscopy signals by Microscopy technology.Data from the assay component OT_ERa_GFPERaERE_0120 was analyzed into 1 assay endpoint. This assay endpoint, OT_ERa_EREGFP_0120, was analyzed in the positive analysis fitting direction relative to DMSO as the negative control and baseline of activity. Using a type of inducible reporter, measures of receptor for gain-of-signal activity can be used to understand the reporter gene at the pathway-level as they relate to the gene ESR1. Furthermore, this assay endpoint can be referred to as a primary readout, because the performed assay has only produced 1 assay endpoint. To generalize the intended target to other relatable targets, this assay endpoint is annotated to the nuclear receptor intended target family, where the subfamily is steroidal.
# All assay endpoints are quantified using high content image analysis algorithms.
# Chain of Estrogen receptor (Homo sapiens) (P03372 whole entry, looked up): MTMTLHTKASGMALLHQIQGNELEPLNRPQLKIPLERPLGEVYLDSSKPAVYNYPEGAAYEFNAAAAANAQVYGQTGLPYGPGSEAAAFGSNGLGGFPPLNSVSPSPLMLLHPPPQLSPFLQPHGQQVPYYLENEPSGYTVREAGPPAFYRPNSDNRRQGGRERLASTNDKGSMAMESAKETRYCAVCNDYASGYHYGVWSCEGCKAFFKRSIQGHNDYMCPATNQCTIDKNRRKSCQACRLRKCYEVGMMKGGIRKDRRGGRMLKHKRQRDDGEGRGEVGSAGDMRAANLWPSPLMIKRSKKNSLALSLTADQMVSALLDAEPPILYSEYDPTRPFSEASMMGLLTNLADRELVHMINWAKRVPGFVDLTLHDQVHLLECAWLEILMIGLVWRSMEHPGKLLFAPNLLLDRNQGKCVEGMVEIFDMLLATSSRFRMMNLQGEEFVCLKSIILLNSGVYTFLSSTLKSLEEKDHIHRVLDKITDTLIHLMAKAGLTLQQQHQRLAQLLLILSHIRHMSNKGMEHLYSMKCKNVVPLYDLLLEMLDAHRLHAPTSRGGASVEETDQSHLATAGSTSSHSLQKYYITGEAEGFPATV
Structure (SMILES),outcome,AC50
NNC(=O)c1ccncc1,inactive,–
COc1cc2c(c(OC)c1OC)-c1ccc(OC)c(=O)cc1[C@@H](NC(C)=O)CC2,inactive,–
NC(=O)N1c2ccccc2C=Cc2ccccc21,inactive,–
CC(C)CCCCCCOC(=O)C1CCCCC1C(=O)OCCCCCCC(C)C (stereo not given),inactive,–
CCCc1ccccc1,inactive,–
CC(C)C(=O)Nc1ccc([N+](=O)[O-])c(C(F)(F)F)c1,inactive,–
O=C1CN(N=Cc2ccc([N+](=O)[O-])o2)C(=O)N1,inactive,–
CC(C)c1nnc2ccc(-c3ocnc3-c3cc(F)ccc3F)cn12,inactive,–
O=C(NO)C1(NS(=O)(=O)c2ccc(Oc3ccc(F)cc3)cc2)CCOCC1,inactive,–
CC1(C)C(=O)N(Cl)C(=O)N1Cl,inactive,–
CCc1ccc(O)c(C(C)(C)C)c1,inactive,–
O=C(O)c1cccc(C[C@@H]2COc3ccc(OCc4nc5cc(F)ccc5s4)cc3[C@@H]2O)c1,inactive,–
c1ccc(C(O[C@@H]2CCCN(CCc3ccc4c(c3)OCO4)C2)c2ccccc2)cc1,inactive,–
O=S1(=O)CCCO1,inactive,–
CCN(CC)C(=S)SSC(=S)N(CC)CC,–,77.7 µM (active)
CCCCCOC(C)=O,inactive,–
O=C(O)CO,inactive,–
CCCCC(CC)C(=O)OCCOCCOCCOC(=O)C(CC)CCCC (stereo not given),inactive,–
CCCCCCCCCCCCCCO,inactive,–
Nc1ccn([C@@H]2O[C@H](CO)[C@@H](O)[C@@H]2O)c(=O)n1,–,62.2 µM (active)

Structure (SMILES),outcome,AC50
O=C(O)c1ccc2c(c1)nc(C(=O)NC1CCN(C3CC3)CC1)n2Cc1cc(-c2ccc(Cl)s2)on1,inactive,–
C[C@@H](Oc1ccc(CNC(=O)c2cccnc2Oc2ccc3c(c2)OCO3)c(F)c1)C(=O)O,inactive,–
C=CCc1cc(S(=O)(=O)c2ccc(O)c(CC=C)c2)ccc1O,inactive,–
CCOC(N)=O,inactive,–
c1ccc2cc3ccccc3cc2c1,inactive,–
Cn1c(=O)c2[nH]cnc2n(C)c1=O,inactive,–
Cc1nccn1-c1ccc(Sc2cccc(C3(C(N)=O)CCOCC3)c2)cc1,inactive,–
O=c1[nH]cnc2c1ncn2[C@H]1CC[C@@H](CO)O1,inactive,–
NC(N)=O,inactive,–
OC(CCl)CCl,inactive,–
COCc1nnc(-c2ccc[n+]([O-])c2)n1-c1c(Cl)c(Cl)cc2[nH]c(=O)c(=O)[nH]c12,inactive,–
c1ccc2c(c1)-c1cccc3c1c-2cc1ccccc13,–,77.5 µM (active)
Cc1ncc([C@@H](CCCCCCc2ccc3c(n2)NCCC3)CC(=O)O)cn1,inactive,–
C=CN1CCCC1=O,inactive,–
OCC(CO)(CO)CO,inactive,–
CCCCCCCCCC,inactive,–
O=C(O)c1cccc(C(=O)O)c1,inactive,–
Cc1ccc(S(=O)(=O)NC(=O)NN2CCCCCC2)cc1,inactive,–
CCCC(CCC)C(=O)O,inactive,–
OC[C@H]1O[C@@H]2O[C@H]3[C@H](O)[C@@H](O)[C@@H](O[C@H]4[C@H](O)[C@@H](O)[C@@H](O[C@H]5[C@H](O)[C@@H](O)[C@@H](O[C@H]6[C@H](O)[C@@H](O)[C@@H](O[C@H]7[C@H](O)[C@@H](O)[C@@H](O[C@H]1[C@H](O)[C@H]2O)O[C@@H]7CO)O[C@@H]6CO)O[C@@H]5CO)O[C@@H]4CO)O[C@@H]3CO,inactive,–
